# A selection: hits, their analogues and other compounds. The true share with any hit is near 0.95%.
# LmPK inh: qHTS Assay for Inhibitors of Leishmania Mexicana Pyruvate Kinase (LmPK) | AID 1721, 2009 | Potency, µM (series often up to 57.5 µM), without a hit: top-dose activity change, negative = inhibition, most hits filed as inhibitors | 290,000 compounds, 0.37% hits | purified LmPK, Kinase-Glo ATP luminescence, 1 h
# Target sequence (Q27686 whole entry, looked up): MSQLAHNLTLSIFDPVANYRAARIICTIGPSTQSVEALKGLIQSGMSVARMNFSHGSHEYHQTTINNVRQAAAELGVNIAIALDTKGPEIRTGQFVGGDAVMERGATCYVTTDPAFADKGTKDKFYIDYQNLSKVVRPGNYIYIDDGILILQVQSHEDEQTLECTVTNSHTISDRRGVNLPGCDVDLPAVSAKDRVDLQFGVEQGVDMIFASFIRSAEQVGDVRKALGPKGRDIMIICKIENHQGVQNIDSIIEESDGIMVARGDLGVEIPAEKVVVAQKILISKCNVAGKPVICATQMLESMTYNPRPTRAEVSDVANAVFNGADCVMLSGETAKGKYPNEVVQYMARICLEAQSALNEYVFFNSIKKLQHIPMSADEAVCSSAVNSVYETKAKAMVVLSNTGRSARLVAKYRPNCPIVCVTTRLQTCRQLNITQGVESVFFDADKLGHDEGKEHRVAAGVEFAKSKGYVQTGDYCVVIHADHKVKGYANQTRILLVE
#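 Purified LmPK (0.1 nM) converted ADP (0.1 mM) to ATP with PEP (0.5 mM) in imidazole buffer pH 7.2 with KCl and MgCl2, 1 h at room temperature. ATP was read by Kinase-Glo luminescence; data normalized to uninhibited and no-enzyme controls.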
# TbPYK inhibitor: qHTS of Trypanosoma Brucei Inhibitors. 410,000 compounds, 0.12% hits. Potency, µM (series often up to 76.8 µM), for the others: top-dose activity, negative = inhibition, most hits filed as inhibitors. pyruvate kinase (Trypanosoma brucei), Q57TT1. TbPYK enzyme, Kinase-Glo Plus ATP luminescence, 45 min; also: nearly all actives have a fitted effect of over 50% in size
#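 Glycolytic pyruvate kinase of T. brucei was incubated with substrate, test compound and 130 uM ADP for 45 minutes at room temperature. Luminescent Kinase-Glo Plus signal was measured after 10 minutes.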
# FBPA Giardia inh: qHTS Assay for Inhibitors of Fructose-1,6-bisphosphate Aldolase from Giardia Lamblia; A8B2U2; purified Giardia FBPA; Potency, µM (highest dose often 59.6 µM), without a hit: top-dose activity, negative = inhibition, usual class: inhibitors; 290,000 compounds, 0.71% hits; AID 2451, 2010; also: nearly all actives have a fitted effect of over 55% in size
#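 40 nM FBPA preincubated 10 min at RT with compound (up to 57.5 uM final), then substrate plus GAPDH/TPI/NAD/arsenate coupling and diaphorase/resazurin added. Fluorescence read after 20 min at RT, 525/598 nm.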
# RE007 growth inh: qHTS Assay for Inhibitors of the HIV-1 protein Vpr | AID 651644, 2012 | 360,000 compounds, 0.21% hits | Potency, µM (series often up to 92.2 µM), for inactives: top-dose activity change, negative = less growth, most hits filed as inhibitors | S. pombe RE007 Vpr strain, BacTiter-Glo ATP luminescence, 24 h; active = well fitted falling curve with a large enough effect; inconclusive = small, poorly fitted or top-dose-only effect; inactive = no such curve, though single readings can be large or run the other way; also: nearly all actives have a fitted effect of over 50% in size
#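 Fission yeast strain RE007, carrying one chromosomally integrated HIV-1 vpr copy, was seeded at OD 0.01 in PMG+AL medium with 23 nL pinned compound. After 24 h at 30 °C and 99% humidity, viability was read by BacTiter-Glo luminescence.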
# Starred values were filed as active, the others as inactive; u = inconclusive; x = not tested or not shown; ! = a repeat was not active; [ ] = remark or other dose. Unless noted, calls follow the shape of the dose curve; as a rule, active = well fitted curve in the direction sought with a large enough effect; inconclusive = small, poorly fitted or top-dose-only effect, or another doubt; inactive = no such curve, though single readings can be large; an effect the other way counts as inactive or inconclusive. % is scaled to controls: 0 for no effect and ±100 for the full control effect; potency is read from the fitted curve at half-maximal effect.
SMILES,LmPK inh,TbPYK inhibitor,FBPA Giardia inh,RE007 growth inh
Cc1coc2c1C(=O)C(=O)c1c-2ccc2c1CCCC2(C)C,1%,2%,18µM*!,-9%
CSc1ccc(NC(=O)C2(C)CCN2C(=O)c2sccc2C)cc1 (stereo unspecified),x,-10%,x,-4%
O=C(NCc1ccc(Cl)cc1)C1CCN(S(=O)(=O)c2cccc3nonc23)CC1,-7%,5%,x,-6%
CC1(C)CC(=O)C2=C(C1)NC(=S)C(C#N)C21CCCCC1 (stereo unspecified),-11%,2.8µM*,u,-13%
Fc1ccc(N=c2ssnc2Cl)c(F)c1,-26%,14µM*,u,-14%
O=c1c(-c2cc(F)cc(F)c2)nc2cnc(N3CCNCC3)nc2n1C1CC1,x,x,-2%,x
CCC(=O)[C@@]1(C)[C@H](C)C[C@@H]2[C@@H]3CCC4=CC(=O)C=C[C@@]4(C)[C@H]3[C@H](O)C[C@]21C,x,4%[33.2 µM],-13%[21.7 µM],x
Cc1[nH]n(-c2ccc([N+](=O)[O-])cc2)c(=O)c1C=NCCN1CCN(C(=O)c2cccc(F)c2)CC1,u,-7%,5%,8.9µM*
O=C(COC(=O)c1cccs1)c1ccccc1,14µM*,-6%,4%,u
Brc1ccc(-c2noc(-c3ccccn3)n2)o1,u,-15%,9%,u
CC(=O)OC1C=C[C@@H](OC(C)=O)C1 (stereo partly specified),x,x,7%,x
COc1cc(C(=O)NCC(c2cccs2)N2CCOCC2)c([N+](=O)[O-])cc1OC (stereo unspecified),x,3%,x,-7%
Cc1[nH]c2c(ccc3cccnc32)c1C,-1%,2%,-14%,-14%
Cc1ccc(NC(=O)c2ccccc2O)cc1,-24%,-7%,-8%,32µM*
COC(=O)c1ccccc1-c1ccc(C(c2c(C)[nH][nH]c2=O)c2c(C)[nH][nH]c2=O)o1,6%,-7%,4%,16%
CCc1ccc(CNCc2c(C(=O)O)c(C)n(Cc3c(F)cccc3Cl)c2C)cc1,x,-6%,x,x
CCCC[C@]12Cc3ccccc3C(O1)c1c(cc(-c3ccccc3)oc1=O)O2,-7%[11.5 µM],x,2µM*,x
COc1cc(O)c(C(=O)O)c(-c2cc(O)c(O)cc2C)c1,u,10µM*,16%,-3%
NCCC1CN(C(=O)OCc2ccccc2)c2ccccc21 (stereo unspecified),x,-3%,x,-1%
Cc1cccc(N2C(=O)CC(Sc3nc(C)cc(C)n3)C2=O)c1 (stereo unspecified),-2%,-7%,7%,-7%
COC(=O)c1ccc(N2C(=O)CC(N(C)CCc3ccc(OC)c(OC)c3)C2=O)cc1 (stereo unspecified),0%,-16%,1%,7.9µM*
CCc1ccc(NC(=O)c2noc3c2CCC3)cc1,14µM*,-1%,-12%,u
Cc1nn(-c2ccccc2)c(C)c1C(=O)OC(C)C(=O)NC1CCCCC1 (stereo unspecified),x,11%,x,-13%
COc1ccc(-c2cc(-c3n[nH]c(=S)n3-c3cc(OC)ccc3OC)[nH]n2)cc1,u,u,5%,23%
CCOc1ccc(C(=O)c2cccs2)cc1,0%,0%,0%,u
SMILES,LmPK inh,TbPYK inhibitor,FBPA Giardia inh,RE007 growth inh
CC(=O)Nc1ccc(S(=O)(=O)NC2=C(N3CCN(C)CC3)C(=O)c3ccccc3C2=O)cc1,-6%,-10%,0.71µM*,-5%
Cc1coc2c1C(=O)C(=O)c1c-2ccc2c(C)cccc12,-2%,-18%,1.3µM*,-14%
C[C@@H]1CCN(C(=O)[C@H](CCCNC(=N)N)NS(=O)(=O)c2cccc3c2NC[C@H](C)C3)[C@@H](C(=O)O)C1,x,1%,x,x
COc1ccc(/C=N/Nc2nnc(C)n2N)cc1OC,-1%,1%,22µM*,-22%
CC1CCN(c2cc(N3CCOCC3)c([N+](=O)[O-])cc2F)CC1,5%,-4%,2%,-4%
CCOc1ccc(N)c(SSc2cc(OCC)ccc2N)c1,18%,u,u,x
CCN(CC)c1ccc(-c2sc(Nc3ccccc3)n[n+]2-c2ccc(F)cc2)cc1,-10%,-9%,2%,-7%
Cc1cccc(N2C(=O)CC(Sc3nnc(C)s3)C2=O)c1 (stereo unspecified),3%,-12%,-1%,35µM*
COc1ccc(CN2CCN(Cc3ccco3)CC2)cc1,-3%,-4%,u,-2%
CN(C)c1ccc(/C=C/c2ccc3ccccc3[n+]2C)cc1,14µM*,u,-9%,x
CCCOc1ccc(N2C(=O)CC(SCCN)C2=O)cc1 (stereo unspecified),-22%,-14%,-19%,7.9µM*
CC1=CC(=O)C(C(C)C)=C/C1=N/OS(=O)(=O)c1ccccc1,3%,-16%,20µM*,u
CCS(=O)(=O)c1ccc2oc(Nc3ccccc3Cl)nc2c1,-21%,-15%,x,-27%
Cn1nnnc1SC1CC(=O)N(c2ccccc2)C1=O (stereo unspecified),2%,-11%,-1%,32µM*
C[N+]1(C)CCC(OC(=O)CC(O)(c2ccccc2)C2CCCC2)C1 (stereo unspecified),x,-9%,x,x
COC(=O)c1ccc(N2C(=O)CC(N(C)Cc3ccccc3)C2=O)cc1 (stereo unspecified),0%,-5%,5%,6.3µM*
Cc1ccc(S(=O)(=O)ON=C2CCN(S(=O)(=O)c3ccccc3)CC2)cc1,0%,-1%,-8%,8%
O=c1cc(-c2ccc(O)cc2)oc2c1ccc1ccccc12,x,4%,x,3%
COc1ccccc1CNC(=O)c1ccc2c(c1)N(Cc1cc(C)ccc1C)C(=O)c1ccccc1S2,x,4%,x,x
S=c1c2c(nc3nc[nH]n13)CCC2,-4%,-29%,2.5µM*,u
CC(C)(C)c1ccc(C(=O)O/N=C(\N)c2ccccn2)cc1,-16%,-8%,4%,-2%
CC1=[N+](C)c2c(ccc3cccnc23)C1(C)C,-6%,-1%,2µM*,u
NC1CCCC[C@@H]1N (stereo partly specified),x,x,-13%,x
Cn1c(=O)[nH]c(=O)c2c1nc(Br)n2CCCc1ccccc1,-2%,x,-6%,x
N=C1/C(=C\c2coc3ccccc3c2=O)C(=O)N=C2SC(c3ccncc3)=NN12,-4%,-23%,1%,14µM*
O=C(Oc1c(Cl)cc(Cl)c2cccnc12)c1cccs1,5%,10%,-7%,5.6µM*
C[C@H](CN1CCCC1)C(=O)c1ccc(C(F)(F)F)cc1,x,0%,x,x
COc1ccc(-c2n[nH]c(=S)n2C2CCCCC2)cc1,4.5µM*,u,11%,18%
COc1ccc(OC)c2c1C(=O)C(Cl)=C(Cl)C2=O,-21%,2.8µM*,1.3µM*,u
